Records with an inconclusive call do not appear. Activity calls are given as the source filed them. How the source made its calls: active means hit-call score of the fitted dose curve at least 0.9, where 1 is the maximum; inconclusive means response in the unintended direction; inactive means score below 0.9.

This assay concerns the target human Dual Specificity Styrosine-Phosphorylation-Regulated Kinase 1A (DYRK1a), DYRK1A (gene 1859) (UniProt Q13627). Kind of assay: NVS_ENZ_hDYRK1a: NovaScreen (NVS) Enzymatic Assay for human Dual Specificity Styrosine-Phosphorylation-Regulated Kinase 1A (DYRK1a). As for the experimental part:
NVS_ENZ_hDYRK1a is a biochemical, single-readout assay that uses extracted gene-proteins in a cell-free assay. Measurements were taken 1 hour after chemical dosing in a 96-well plate.NVS_ENZ_hDYRK1a is one of one assay component(s) measured or calculated from the NVS_ENZ_hDYRK1a assay. It is designed to make measurements of enzyme activity, a form of enzyme reporter, as detected with fluorescence intensity signals by Fluorescence and electrophoretic mobility shift technology.Data from the assay component NVS_ENZ_hDYRK1a was analyzed into 1 assay endpoint. This assay endpoint, NVS_ENZ_hDYRK1a, was analyzed in the positive analysis fitting direction relative to DMSO as the negative control and baseline of activity. Using a type of enzyme reporter, loss-of-signal activity can be used to understand changes in the enzymatic activity as they relate to the gene DYRK1A. Furthermore, this assay endpoint can be referred to as a primary readout, because this assay has produced multiple assay endpoints where this one serves a enzymatic activity function. To generalize the intended target to other relatable targets, this assay endpoint is annotated to the kinase intended target family, where the subfamily is dual-specific kinase.
Binding assays used specific radioligands (tritiated, iodinated) with non-radioactive competitive displacement ligands in agonist or antagonist protocols (as indicated) and various reference compounds and inhibitors to titrate specific binding to receptors and transporters. Most enzyme assays (CYPs, kinases, phosphatases, proteases, HDACs) used recombinant protein and specific substrates (fluorescence mostly, some colorimetric and radioactive) and inhibitors, followed by a biochemical separation of substrate and product. All assays for the biochemical HTS were initially run in duplicate at a single concentration (10 uM for CYP450 assays and 25 uM for all others). […] Each assay was run with positive and negative controls, and concurrent controls on every plate. The follow-up (secondary) screen tested active chemical-pairs in concentration series, as well as a few additional assays not tested in the primary screen, some selected negative inactives, and several cases re-run in the concentration series for confirmatory purposes.
Regarding `N#Cc1c(Cl)c(Cl)c(Cl)c(C#N)c1Cl`, the molecule was classed as inactive.

As to `O=C(Nc1ccccc1)Nc1cnns1`, the call was inactive.

For the molecule `COc1cc(OC)nc(NC(=O)NS(=O)(=O)c2cc(NC=O)ccc2C(=O)N(C)C)n1`, the result was inactive.

Take `N#Cc1c[nH]cc1-c1cccc2c1OC(F)(F)O2`: the molecule was called inactive.

On to `CNC(=O)ON=C(SC)C(=O)N(C)C`, for which the call was inactive.

For `CCN(CC)C(=O)SCc1ccc(Cl)cc1`, the outcome was inactive.

As for `Nc1c(Cl)cc([N+](=O)[O-])cc1Cl`, the AC50 is 14.7 µM (active).

Turning to `CCCCOC(=O)c1ccccc1C(=O)OCCCC`, the molecule was called inactive.

Take `O=C(Nc1ccccc1)Nc1ccnc(Cl)c1`: the AC50 was 25 µM (active).

For the molecule `CC1=NNC(=O)N(/N=C/c2cccnc2)C1`, the concentration at half-maximal activity (AC50) is 13.5 µM (active).

Regarding `CN(C)[C@@H]1C(=O)C(C(N)=O)=C(O)[C@@]2(O)C(=O)C3=C(O)c4c(O)cccc4[C@@](C)(O)[C@H]3[C@H](O)[C@@H]12`, the AC50 is 16.7 µM (active).

In the case of `O=C(O)c1nc(Cl)ccc1Cl`, the result was inactive.

`COP(N)(=O)SC` (stereo not drawn): the result was inactive.

A word on the AC50: it is the midpoint of the concentration-response curve, whichever way the signal moves.

(Values after PubChem BioAssay AID2283234 (EPA ToxCast).)
